The source of these data is the supplement of paper PMC13380429.

The structures appear in SMILES notation.

The subject of experiment [1] is Vero E6 infected with SARS-CoV-2. In words: morphology score (similarity to uninfected cells); higher = more like uninfected cells. As to conditions: 24 h.
The test system is the same in experiment [2]. In words: SARS-CoV-2 infection rate relative to infected DMSO; higher = more infection, active = 60 or less. As to conditions: 24 h.

For `CCC1(C)CC(=O)NC(=O)C1` [bemegride] (10 µM), the morphology score in experiment [1] worked out at 0.0851. In experiment [2], the SARS-CoV-2 infection rate was 95.5% (inactive).

As for `Cc1onc(-c2ccccc2)c1C(=O)N[C@@H]1C(=O)N2[C@@H]1SC(C)(C)[C@@H]2C(=O)O` [oxacillin] (10 µM), the morphology score in experiment [1] is -0.00627. Further, the SARS-CoV-2 infection rate in experiment [2] was 110% (inactive).

In experiment [1], `Cn1cc(-c2cnn3c(N)c(Br)c([C@@H]4CCCNC4)nc23)cn1` (10 µM) yielded a morphology score of 0.535. Besides, the SARS-CoV-2 infection rate in experiment [2] was 82% (inactive).

`OCCOc1ccc(/C(=C(/CCCl)c2ccccc2)c2ccccc2)cc1` [ospemifene] (10 µM): the morphology score in experiment [1] amounted to 0.19. Besides, the SARS-CoV-2 infection rate in experiment [2] was 97.5% (inactive).

As to `C[C@](N)(Cc1ccc(O)cc1)C(=O)O` [metirosine] (10 µM), in experiment [1], the morphology score is -0.111. Besides, the SARS-CoV-2 infection rate in experiment [2] is 112% (inactive).

Turning to `Cc1cc(-c2nc(-c3ccc(OC(F)(F)F)cc3)no2)nn1Cc1ccnc(N2CCN(C3CC3)CC2)c1` (10 µM), the morphology score in experiment [1] is 0.0825. Further, the SARS-CoV-2 infection rate in experiment [2] is 98.5% (inactive).
